Measurements reported in PubChem BioAssay AID1159580 (chemical genetic matrix, 2015).
Where “and” joins values, the source holds several entries; their conditions need not be identical. Equal values may be shown once. The whole screen tested about 5,500 compounds, of which about 2,000 (36%) were called active. Roughly 18% stayed inconclusive and do not appear here. No stated cut-off is given here; in the data, active means normalized growth mostly below about 0.91 (no sharp cut-off); inconclusive means no clear call, values can overlap the other calls; inactive means mostly above about 0.92. Some of the results follow.

Assay: chemical genetic growth profiling, strain panel (AID 1159580);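 further: tested at 20 µM; growth read once vehicle control cultures reached saturation at 30 °C; 1 = growth at the plate median or of vehicle wells; lower values mean less growth of the strain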
Settings: growth OD

Measured: normalized growth

COc1cc2c(cc1OC)-c1cc3ccc(OC)c(OC)c3c[n+]1CC2
inactive: S. cerevisiae deletion strains, locus YJR075W, strain HOC1, active compounds read low 0.985 and 1.03 | S. cerevisiae deletion strains, locus YKL009W, strain mrt4, active compounds read low 0.972 and 0.995 | S. cerevisiae deletion strains, locus YKL068W, active compounds read low 0.996 and 1.01 | S. cerevisiae deletion strains, locus YKL085W, strain MDH1 (second series), active compounds read low 0.995 and 0.999 | S. cerevisiae deletion strains, locus YKL085W, strain MDH1, active compounds read low 0.995 and 0.999 | S. cerevisiae deletion strains, locus YKL160W, strain elf1, active compounds read low 0.982 | S. cerevisiae deletion strains, locus YKL190W, strain CNB1, active compounds read low 0.995 and 1.02 | S. cerevisiae deletion strains, locus YKR001C, strain vps1, active compounds read low 0.971 and 1.02 | S. cerevisiae deletion strains, locus YKR026C, strain gcn3, active compounds read low 0.966 | S. cerevisiae deletion strains, locus YKR091W, strain srl3, active compounds read low 0.984 | S. cerevisiae deletion strains, locus YLL001W, strain dnm1, active compounds read low 0.972 | S. cerevisiae deletion strains, locus YLL026W, active compounds read low 0.983 | S. cerevisiae deletion strains, locus YLL041C, strain sdh2, active compounds read low 0.984 | S. cerevisiae deletion strains, locus YLR027C, strain aat2, active compounds read low 0.978 | S. cerevisiae deletion strains, locus YLR039C, strain RIC1, active compounds read low 1 and 0.981 | S. cerevisiae deletion strains, locus YLR058C, strain SHM2, active compounds read low 0.985 and 1.02 | S. cerevisiae deletion strains, locus YLR102C, strain apc9, active compounds read low 0.986 and 1.02 | S. cerevisiae deletion strains, locus YLR113W, strain HOG1, active compounds read low 1.03 | S. cerevisiae deletion strains, locus YLR221C, strain rsa3, active compounds read low 1.01 | S. cerevisiae deletion strains, locus YLR258W, strain gsy2, active compounds read low 1 | S. cerevisiae deletion strains, locus YLR262C, strain YPT6 (second series), active compounds read low 0.969 | S. cerevisiae deletion strains, locus YLR262C, strain YPT6, active compounds read low 1.02 and 0.979 | S. cerevisiae deletion strains, locus YLR268W, strain sec22, active compounds read low 1.01 and 1.04 | S. cerevisiae deletion strains, locus YLR320W, strain mms22, active compounds read low 0.997 | S. cerevisiae deletion strains, locus YLR330W, strain CHS5, active compounds read low 0.991 and 1.01 | S. cerevisiae deletion strains, locus YLR342W, strain FKS1 (second series), active compounds read low 0.978 and 0.987 | S. cerevisiae deletion strains, locus YLR342W, strain FKS1, active compounds read low 0.995 | S. cerevisiae deletion strains, locus YLR357W, strain rsc2, active compounds read low 0.984 | S. cerevisiae deletion strains, locus YLR370C, strain arc18, active compounds read low 0.975 | S. cerevisiae deletion strains, locus YLR371W, strain rom2, active compounds read low 0.978 and 1.01 | S. cerevisiae deletion strains, locus YLR384C, strain iki3, active compounds read low 0.969 | S. cerevisiae deletion strains, locus YLR418C, strain cdc73, active compounds read low 0.994 and 1 | S. cerevisiae deletion strains, locus YML016C, strain PPZ1, active compounds read low 0.982 and 1.01 | S. cerevisiae deletion strains, locus YML032C, strain rad52, active compounds read low 0.972 and 0.998 | S. cerevisiae deletion strains, locus YML120C, strain ndi1, active compounds read low 0.987 | S. cerevisiae deletion strains, locus YML124C, strain tub3, active compounds read low 0.993 and 1.02 | S. cerevisiae deletion strains, locus YMR058W, strain fet3, active compounds read low 0.978 | S. cerevisiae deletion strains, locus YMR078C, strain ctf18, active compounds read low 0.979 and 1.01 | S. cerevisiae deletion strains, locus YMR125W, strain sto1, active compounds read low 0.958 | S. cerevisiae deletion strains, locus YMR129W, active compounds read low 0.985 | S. cerevisiae deletion strains, locus YMR205C, strain PFK2, active compounds read low 0.955 | S. cerevisiae deletion strains, locus YMR223W, strain ubp8, active compounds read low 0.977 and 1.01 | S. cerevisiae deletion strains, locus YMR231W, strain pep5, active compounds read low 1 | S. cerevisiae deletion strains, locus YMR263W, strain SAP30, active compounds read low 0.998 | S. cerevisiae deletion strains, locus YMR307W, strain GAS1, active compounds read low 0.984 and 1.03 | S. cerevisiae deletion strains, locus YNL067W, strain RPL9B, active compounds read low 0.998 and 1.05 | S. cerevisiae deletion strains, locus YNL071W, strain lat1, active compounds read low 0.994 | S. cerevisiae deletion strains, locus YNL128W, strain TEP1, active compounds read low 0.999 | S. cerevisiae deletion strains, locus YNL153C, strain GIM3, active compounds read low 1.01 | S. cerevisiae deletion strains, locus YNL183C, strain NPR1, active compounds read low 0.978 | S. cerevisiae deletion strains, locus YNL209W, strain ssb2, active compounds read low 0.977 | S. cerevisiae deletion strains, locus YNL233W, strain BNI4, active compounds read low 0.981 and 1.03 | S. cerevisiae deletion strains, locus YNL248C, strain rpa49, active compounds read low 0.982 | S. cerevisiae deletion strains, locus YNL250W, strain rad50, active compounds read low 0.989 and 1.02 | S. cerevisiae deletion strains, locus YNL271C, strain bni1, active compounds read low 0.986 and 1.01 | S. cerevisiae deletion strains, locus YNL298W, strain CLA4, active compounds read low 0.995 and 1.02 | S. cerevisiae deletion strains, locus YNL307C, strain MCK1, active compounds read low 0.986 and 1.02 | S. cerevisiae deletion strains, locus YNL322C, strain KRE1 (second series), active compounds read low 0.97 | S. cerevisiae deletion strains, locus YNL322C, strain KRE1, active compounds read low 0.987 and 1.01 | S. cerevisiae deletion strains, locus YNR049C, strain mso1, active compounds read low 0.98 | S. cerevisiae deletion strains, locus YNR052C, strain pop2, active compounds read low 0.995 and 1.02 | S. cerevisiae deletion strains, locus YOL006C, strain TOP1, active compounds read low 1.01 | S. cerevisiae deletion strains, locus YOL012C, strain htz1 0.984 and 1.9 | S. cerevisiae deletion strains, locus YOL147C, strain pex11, active compounds read low 0.991 and 1.01 | S. cerevisiae deletion strains, locus YOR001W, strain rrp6, active compounds read low 0.968 | S. cerevisiae deletion strains, locus YOR061W, strain CKA2, active compounds read low 0.99 and 1 | S. cerevisiae deletion strains, locus YOR069W, strain VPS5, active compounds read low 0.992 and 1.01 | S. cerevisiae deletion strains, locus YOR070C, strain gyp1, active compounds read low 0.986 | S. cerevisiae deletion strains, locus YOR080W, strain dia2, active compounds read low 0.984 | S. cerevisiae deletion strains, locus YOR083W, strain WHI5, active compounds read low 0.999 | S. cerevisiae deletion strains, locus YOR106W, strain vam3, active compounds read low 0.961 | S. cerevisiae deletion strains, locus YOR136W, strain idh2, active compounds read low 0.989 and 1.02 | S. cerevisiae deletion strains, locus YOR144C, strain elg1, active compounds read low 0.989 and 1.01 | S. cerevisiae deletion strains, locus YOR184W, strain ser1, active compounds read low 0.984 and 1 | S. cerevisiae deletion strains, locus YOR231W, strain MKK1, active compounds read low 1.01 | S. cerevisiae deletion strains, locus YOR265W, strain rbl2, active compounds read low 0.973 | S. cerevisiae deletion strains, locus YOR270C, strain vph1, active compounds read low 0.97 | S. cerevisiae deletion strains, locus YOR290C, strain snf2, active compounds read low 0.98 | S. cerevisiae deletion strains, locus YOR316C, strain cot1, active compounds read low 0.986 and 1.01 | S. cerevisiae deletion strains, locus YPL051W, strain arl3, active compounds read low 0.991 | S. cerevisiae deletion strains, locus YPL055C, strain LGE1, active compounds read low 1.03 and 1.02 | S. cerevisiae deletion strains, locus YPL078C, strain atp4, active compounds read low 0.986 | S. cerevisiae deletion strains, locus YPL106C, strain sse1, active compounds read low 0.971 | S. cerevisiae deletion strains, locus YPL240C, strain hsp82, active compounds read low 0.969 | S. cerevisiae deletion strains, locus YPL241C, strain CIN2, active compounds read low 0.995 and 1 | S. cerevisiae deletion strains, locus YPL256C, strain CLN2, active compounds read low 1.03 | S. cerevisiae deletion strains, locus YPR119W, strain clb2, active compounds read low 0.985 and 1.01 | S. cerevisiae deletion strains, locus YPR141C, strain kar3, active compounds read low 0.981 and 1.02 | S. cerevisiae deletion strains, locus YPR163C, strain tif3, active compounds read low 0.992 and 1.03 | S. cerevisiae deletion strains, locus YPR167C, strain met16, active compounds read low 0.983 and 1.01 | S. cerevisiae deletion strains, strain wtn01, active compounds read low 0.972 and 1.03 | S. cerevisiae strains, strain wild type, active compounds read low 0.987
